Holding throughout (experiment): NCI-60 one-dose screen, 48 h (100 = growth as untreated, 0 = no growth, -100 = all killed)
Assay [1] concerns HCT-15 colon. As to conditions: 10 µM unless noted.
The subject of assay [2] is HT29 colon. As to conditions: 10 µM unless noted.
The test system of assay [3] is SNB-75 CNS. As to conditions: 10 µM unless noted.
For assay [4], the system named is SNB-19 CNS. As to conditions: 10 µM unless noted.
For assay [5], the system named is U251 CNS. The conditions noted are these: 10 µM unless noted.
For assay [6], the system named is PC-3 prostate. The conditions noted are these: 10 µM unless noted.
In assay [7] the test system is SK-MEL-5 melanoma. The conditions noted are these: 10 µM unless noted.
In assay [8] the test system is UACC-62 melanoma. The conditions noted are these: 10 µM unless noted.
Assay [9] relates to LOX IMVI melanoma. As to conditions: 10 µM unless noted.
Assay [10] relates to SK-MEL-28 melanoma. As to conditions: 10 µM unless noted.
For assay [11], the system named is SK-MEL-2 melanoma. The conditions noted are these: 10 µM unless noted.
Assay [12] concerns EKVX NSCLC. As to conditions: 10 µM unless noted.
Assay [13] deals with SN12C renal. The conditions noted are these: 10 µM unless noted.
Assay [14] has as its system UO-31 renal. The conditions noted are these: 10 µM unless noted.
Assay [15] relates to TK-10 renal. The conditions noted are these: 10 µM unless noted.
The test system of assay [16] is ACHN renal. The conditions noted are these: 10 µM unless noted.
Assay [17] concerns A498 renal. The conditions noted are these: 10 µM.
Assay [18] deals with CCRF-CEM leukemia. The conditions noted are these: 10 µM unless noted.
The test system of assay [19] is CAKI-1 renal. As to conditions: 10 µM unless noted.
Assay [20] has as its system HL-60(TB) leukemia. As to conditions: 10 µM unless noted.

This is part of a sample that, as a whole, favours compounds with a hit. Of some 83,000 tested, about 20% had one in any assay.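 Growth was measured after 48 h exposure to one concentration of compound in 96-well plates. Values under 10 count as active.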 A number with no mark means an inactive call. Calls of active or inactive are those of the source.

Turning to `COC(=O)[C@@]1(C)CC[C@]2(C)CC[C@]3(C)C4=CC(=O)c5c(cc(O)c(O)c5C)[C@]4(C)CC[C@@]3(C)[C@@H]2C1`, the growth is 36.9% in assay [1]; 90.2% in [2]; 112% in assay [3]; 60.5% in [4]; 42% in assay [5]; 33.8% in [6]. The growth was 7.93% (active) in assay [7]; 28.3% in assay [8]; 50.7% in assay [9]; 91.3% in assay [10]; 71.6% in [11]; 71.7% in assay [12]. Besides, the growth is 61.7% in [13]; 50.6% in assay [14]; 68.9% in assay [15]; 53.3% in assay [16]; 57.1% in assay [17]; 26.9% in assay [18].
Consider `O=C1C2C(C(=O)[N]1[Hg][c]1ccccc1)C1(Cl)C(Cl)=C(Cl)C2(Cl)C1(Cl)Cl` (centres undefined), for which the growth in assay [1] was -89.1% (active); in assay [2], -45% (active); in assay [3] it was -64.1% (active); in [4], 25.9%; in [5] it was -65.9% (active); in assay [6], -57.4% (active). For the same compound, the growth in assay [7] is -16.6% (active); in assay [8], -3.49% (active); in assay [9] it was -82.8% (active); in assay [10], -88.9% (active); in assay [11], 50.8%; in assay [12], -7.36% (active). For the same compound, the growth was -71.7% (active) in assay [13]; -77.1% (active) in assay [14]; -98.5% (active) in assay [16]; -87.5% (active) in [19]; 32.8% in [17]; -18.4% (active) in assay [20]. For the same compound, the growth in assay [18] was -23.8% (active).
Consider `Clc1ccc(COC(Cn2ccnc2)c2ccc(Cl)cc2Cl)cc1` (centres undefined), for which the growth in assay [1] is 53%; in assay [2] it was 43.6%; in assay [3], 93.3%; in assay [4] it was 78%; in assay [5] it was 64.4%; in assay [6], 21.1%. Besides, the growth in assay [7] is 49.5%; in [8], 52.6%; in assay [9] it was 31.6%; in assay [10] it was 83.9%; in assay [11], 68.9%; in assay [12], 30.7%. The growth in [13] is 68.4%; in assay [14] it was 20.7%; in assay [15], 62%; in assay [19], 21.4%; in [17], 43.4%; in assay [20], -40.2% (active). The growth in assay [18] was 30.6%.
Consider `CCCCN1CCCC[C@@H]1C(=O)N[C@H](C(=O)N(C)[C@H](C[C@@H](OC(C)=O)c1nc(C(=O)NC2CCC(C(=O)OC)CC2)cs1)C(C)C)C(C)C` (some centres undefined), for which the growth was 30.9% in assay [1]; 14.8% in assay [2]; -4.95% (active) in [3]; 24% in assay [4]; 15.5% in assay [5]; 29.1% in [6]. Moreover, the growth in assay [7] is 38.4%; in assay [8], 33.3%; in [9], 35.6%; in assay [10], 72.1%; in [11], 35.5%; in [12], 34.8%. In addition, the growth in assay [13] was 46.3%; in assay [14], 52.8%; in [15], 55.6%; in assay [17] it was 22.3%; in assay [20], -30.4% (active); in [18] it was 5.58% (active).
With `O=C(O)c1ccc([S-])cc1.[Au+].c1ccc(CN2[CH-]N(Cc3ccccc3)C(c3ccccc3)=C2c2ccccc2)cc1`, the growth in assay [1] was -89.3% (active); in [2], -24.7% (active); in assay [3], -9.88% (active); in assay [4] it was -66.8% (active); in assay [5], -82.5% (active); in assay [6], -25.6% (active). Moreover, the growth was -92.9% (active) in assay [7]; -51.6% (active) in assay [8]; -78.9% (active) in [9]; -20.2% (active) in [10]; -43.2% (active) in [11]; -52.9% (active) in assay [12]. Moreover, the growth was -67.8% (active) in assay [13]; -79.4% (active) in assay [14]; -61.7% (active) in assay [15]; -65.7% (active) in assay [16]; -33.8% (active) in assay [17]; 1.41% (active) in [18].
Consider `C[C@@H]1O[C@@H](O[C@H]2C[C@@H](O)[C@]3(CO)C4C(CC[C@]3(O)C2)[C@@]2(O)CC[C@H](C3=CC(=O)OC3)[C@@]2(C)C[C@H]4O)[C@H](O)[C@H](O)[C@H]1O` (some centres undefined), for which the growth is -74.6% (active) in [1]; -85.2% (active) in assay [2]; -83.9% (active) in assay [3]; -94.6% (active) in assay [4]; -97.3% (active) in assay [5]; 6.86% (active) in [6]. The growth was -95.5% (active) in [7]; -66.5% (active) in assay [8]; -88.2% (active) in [9]; -87.6% (active) in assay [10]; -59.9% (active) in [11]; -74.3% (active) in assay [12]. The growth is -22.5% (active) in assay [13]; -87.3% (active) in [14]; -65% (active) in [15]; -73.4% (active) in [19]; -6.39% (active) in assay [17]; -53.2% (active) in [20]. Further, the growth in [18] is -12% (active).
On to `COC(=O)[C@@H](C)C[C@H](Cc1ccccc1)NC(=O)c1nc([C@@H](C[C@H](C(C)C)N(C)C(=O)[C@@H](NC(=O)[C@H]2CCCCN2C)C(C)C)OC(C)=O)sc1C(C)C`, for which the growth in assay [1] is 5.69% (active); in assay [2], 1.52% (active); in assay [3], -0.49% (active); in assay [4], 27.7%; in assay [5], 6.19% (active); in [6] it was 21.2%. For the same compound, the growth in assay [7] is -57.3% (active); in assay [8], 29.4%; in assay [9], 9.2% (active); in assay [10], 49.1%; in [11], 20%; in [12], 31.2%. The growth in assay [13] is 10.8%; in assay [14] it was 18.3%; in assay [15], 45%; in assay [17], -9.92% (active); in assay [20] it was -45.5% (active); in assay [18] it was 7.31% (active).

The values are drawn from PubChem BioAssay (NCI).
